Test results published in the supplement of paper PMC9262897, “Low-cost anti-mycobacterial drug discovery using engineered E. coli” (Nature Communications, 2022).
Where a name gives a salt, the structure may show the parent alone. ± gives the standard deviation of the averaged measurements.

What follows are compounds tested on E. coli TESEC Mtb Alr (assay: growth (OD600 after 10 h); higher = more growth (less inhibition)). Settings: arabinose 1000000 nM; compound 0.1 mM; raw OD600 reference: median of DMSO wells 0.193, cell-free background 0.041.
Protocol: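 TESEC Mtb Alr E. coli, or the Alr+ wild-type control, in 384-well plates with Prestwick library compounds at 0.1 mM and 1% DMSO, across arabinose induction levels of 1E3 to 1E7 nM. Growth is read as OD600 after 10 h at 37 °C in triplicate biological replicates.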

SMILES | growth
CN(C)CCN(Cc1ccc(Cl)cc1)c1ccccn1 [Chloropyramine hydrochloride] | 0.148 ± 0.0046
O=C1NCCN1CCN1CCC(c2cn(-c3ccc(F)cc3)c3ccc(Cl)cc23)CC1 [Sertindole] | 0.04 ± 0.0001
O=C1NCC2(CCN(CCc3ccccc3)CC2)O1 [Fenspiride hydrochloride] | 0.185 ± 0.0044
CC(C)[C@H]1CC[C@H](C(=O)N[C@H](Cc2ccccc2)C(=O)O)CC1 [Nateglinide] | 0.114 ± 0.0027
CCOC(=O)[C@H](CCc1ccccc1)N[C@@H](C)C(=O)N1CCC[C@H]1C(=O)O [Enalapril maleate] | 0.174 ± 0.0046
CC1(C)O[C@@H]2[C@@H](CO[C@@]3(COS(N)(=O)=O)OC(C)(C)O[C@@H]23)O1 [Topiramate] | 0.204 ± 0.0062
c1ccc2c(c1)CCCc1cc(NCCN3CCOCC3)nnc1-2 | 0.149 ± 0.0053
CC[C@@H]1C(=O)OC[C@@H]1Cc1cncn1C [Pilocarpine nitrate] | 0.18 ± 0.0025
Cn1ccnc1S [Methimazole] | 0.191 ± 0.0034
NC[C@H]1O[C@H](O[C@H]2[C@H](O)[C@@H](O[C@H]3O[C@H](CO)[C@@H](O)[C@H](N)[C@H]3O)[C@H](N)C[C@@H]2N)[C@H](N)C[C@@H]1O [Tobramycin] | 0.03913 ± 0.00031
O=C1C(CC[S+]([O-])c2ccccc2)C(=O)N(c2ccccc2)N1c1ccccc1 (stereo not given) [Sulfinpyrazone] | 0.151 ± 0.0048
C=C1/C(=C\C=C2/CCC[C@]3(C)[C@@H]([C@H](C)CCCC(C)C)CC[C@@H]23)C[C@@H](O)C[C@@H]1O [Alfacalcidol] | 0.065 ± 0.0018
C[C@H](O)C(=O)Nc1c(I)c(C(=O)NC(CO)CO)c(I)c(C(=O)NC(CO)CO)c1I [Iopamidol] | 0.195 ± 0.0084
CCCCNc1cc(C(=O)O)cc(S(N)(=O)=O)c1Oc1ccccc1 [Bumetanide] | 0.159 ± 0.0062
CN(C)CCCOc1nn(Cc2ccccc2)c2ccccc12 [Benzydamine hydrochloride] | 0.112 ± 0.0038
CCn1nc(C(=O)O)c(=O)c2cc3c(cc21)OCO3 [Cinoxacin] | 0.108 ± 0.0017
CCCCOC(=O)c1ccc(N)cc1 [Butamben] | 0.233 ± 0.0061
C#C[C@]1(O)CC[C@H]2[C@@H]3CCC4=CCCC[C@@H]4[C@H]3CC[C@@]21C [Lynestrenol] | 0.164 ± 0.0081
CCc1c2c(nc3ccc(OC(=O)N4CCC(N5CCCCC5)CC4)cc13)-c1cc3c(c(=O)n1C2)COC(=O)[C@]3(O)CC [Irinotecan hydrochloride trihydrate] | 0.18 ± 0.0024
CN(C)CCn1nnnc1SCC1=C(C(=O)O)N2C(=O)[C@@H](NC(=O)Cc3csc(N)n3)[C@H]2SC1 [Cefotiam hydrochloride] | 0.045 ± 0.00078

SMILES | growth
O=S(=O)(O)c1cc(O)ccc1O [Ethamsylate] | 0.182 ± 0.0086
NNC(=O)c1ccncc1 [Isoniazid] | 0.186 ± 0.007
O=C(O)/C=C/c1ccc(Cn2ccnc2)cc1 [Ozagrel hydrochloride] | 0.179 ± 0.0082
NCCC[C@H](N)CC(=O)N[C@H]1CNC(=O)[C@H]([C@H]2C[C@H](O)NC(N)=N2)NC(=O)/C(=C/NC(N)=O)NC(=O)[C@H](CO)NC(=O)[C@H](CO)NC1=O [Viomycin sulfate] | 0.112 ± 0.0031
CC1CS(=O)(=O)CCN1/N=C/c1ccc([N+](=O)[O-])o1 (stereo not given) [Nifurtimox] | 0.0414 ± 0.00017
CC(C)C(=O)Nc1ccc([N+](=O)[O-])c(C(F)(F)F)c1 [Flutamide] | 0.0619 ± 0.00076
Nc1ccc(S(=O)(=O)Nc2cnc3ccccc3n2)cc1 [Sulfaquinoxaline sodium salt] | 0.1074 ± 0.00085
Cc1cnc(NC(=O)C2=C(O)c3ccccc3S(=O)(=O)N2C)s1 [Meloxicam] | 0.117 ± 0.0022
CCCc1ncc(C[n+]2ccccc2C)c(N)n1 [Amprolium hydrochloride] | 0.18 ± 0.0063
COc1cc(C(=O)OCCCN2CCCN(CCCOC(=O)c3cc(OC)c(OC)c(OC)c3)CC2)cc(OC)c1OC [Dilazep dihydrochloride] | 0.118 ± 0.0022
CC(C)(O/N=C(\C(=O)N[C@@H]1C(=O)N2C(C(=O)[O-])=C(C[n+]3ccccc3)CS[C@H]12)c1csc(N)n1)C(=O)O [Ceftazidime pentahydrate] | 0.0575 ± 0.00086
O=C(c1ccc(OCCN2CCCCC2)cc1)c1c(-c2ccc(O)cc2)sc2cc(O)ccc12 [Raloxifene hydrochloride] | 0.0438 ± 0.002
CS(=O)(=O)c1ccc([C@@H](O)[C@@H](CO)NC(=O)C(Cl)Cl)cc1 [Thiamphenicol] | 0.0395 ± 0.0001
CN(C)CC/C=C1\c2ccccc2CSc2ccccc21 [Dosulepin hydrochloride] | 0.146 ± 0.0095
CCOc1nc2cccc(C(=O)O)c2n1Cc1ccc(-c2ccccc2-c2nnn[nH]2)cc1 [Candesartan] | 0.222 ± 0.015
CCc1cc(C(N)=S)ccn1 [Ethionamide] | 0.184 ± 0.0033
CN(C)CCCC1(c2ccc(F)cc2)OCc2cc(C#N)ccc21 (stereo not given) [Citalopram Hydrobromide] | 0.155 ± 0.0054
Cn1c(=O)c2c(ncn2C)n(C)c1=O [Caffeine] | 0.215 ± 0.0057
COc1ccc(C(=O)NCc2ccc(OCCN(C)C)cc2)cc1OC [Itopride] | 0.176 ± 0.0056
Cn1cnc([N+](=O)[O-])c1Sc1ncnc2[nH]cnc12 [Azathioprine] | 0.0691 ± 0.0013
